target: Estrogen receptor (Homo sapiens) (UniProt P03372); assay: displacement of fluorescent estrogen from ERalpha – cell-based, Cos7 ERalpha-GFP, flow cytometry, primary screen (AID 1211); conditions: fluorescent ligand competition, binding inhibition, at 0.1 µM, stronger effect = higher value;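 further: 0% = DMSO vehicle wells and 100% = no E2-Alexa633 signal left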
Sequence (P03372 whole entry, looked up): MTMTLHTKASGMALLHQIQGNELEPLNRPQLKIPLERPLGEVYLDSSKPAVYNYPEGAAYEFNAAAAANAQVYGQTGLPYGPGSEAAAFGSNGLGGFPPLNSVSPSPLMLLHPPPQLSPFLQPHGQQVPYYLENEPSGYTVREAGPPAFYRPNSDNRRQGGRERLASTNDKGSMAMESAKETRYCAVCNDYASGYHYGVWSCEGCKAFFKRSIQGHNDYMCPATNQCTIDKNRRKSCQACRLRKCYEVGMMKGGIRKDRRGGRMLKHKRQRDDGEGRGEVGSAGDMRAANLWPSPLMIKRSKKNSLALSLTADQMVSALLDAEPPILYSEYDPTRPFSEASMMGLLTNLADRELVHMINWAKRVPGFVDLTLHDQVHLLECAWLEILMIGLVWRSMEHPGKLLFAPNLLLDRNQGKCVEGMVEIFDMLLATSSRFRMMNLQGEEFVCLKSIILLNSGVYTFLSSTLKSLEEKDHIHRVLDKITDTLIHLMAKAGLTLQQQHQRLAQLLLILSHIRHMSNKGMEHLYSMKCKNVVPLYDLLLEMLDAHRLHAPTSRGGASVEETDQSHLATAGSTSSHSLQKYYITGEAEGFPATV

| Compound | inhibition of ligand binding |
| --- | --- |
| Oc1ccccc1C1=Nc2ccccc2N=C(c2cccs2)C1 | 54% |
| COc1ccc(-c2ccc(=O)[nH]n2)cc1 | 52% |
| COC(=O)c1ccccc1NC(=O)c1noc2c1CCC2 | 21% |
| O=C(NCc1ccco1)c1cc2cc3ccc(Cl)cc3nc2o1 | 30% |
| Cc1ccc(NC(=O)CN2C(=O)S/C(=C/c3ccc(-c4cc(C(=O)O)ccc4C)o3)C2=O)cc1C | 39% |
| O=c1[nH]c(N/N=C/c2ccc(O)cc2)nc2ccccc12 | 37% |
| O=C(Oc1ccc(-c2cnc3ccccc3n2)cc1)c1ccc(Br)o1 | 1% |
| CCN1CCc2nc(NC(=O)Cc3ccc4c(c3)OCCO4)sc2C1 | 31% |
| O=C(NCc1ccco1)c1cc2ccc(O)cc2oc1=O | 46% |
| Cc1cc2n(c1)CCn1c(C)ccc1-2 | 53% |
| O=C1NCCCC2c3cc(O)c4ccccc4c3OC12N1CCCCC1 (stereo unspecified) | 23% |
